Assay outcomes (PubChem BioAssay)
D1 potentiator = potentiators of human D1 dopamine receptor. P21728. HEK293 TREx D1 cells, calcium flux, dopamine EC20 potentiation. potentiation, % at 10 µM. 0.036% of 360,000 active. AID 504651; in the data active = potentiation above about 30%; also: 0% is about no effect
D1 agonist = activates the human D1 dopamine receptor; P21728; activation, % at 2 µM; HEK293 T-REx D1 cells, calcium flux, agonist mode; 1% of 360,000 active; in the data active = activation above about 30%; also: 0% is about no effect
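Inducible HEK293 T-REx D1 cells, force-coupled to calcium signalling, were plated at 4000 cells/well with tetracycline and held overnight at 30 C. After no-wash calcium dye loading, compound-evoked calcium rise over 180 s flagged agonists.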
DRD3 agonist = D3 dopamine receptor (human) agonism; D3R DiscoveRx beta-arrestin cells, luminescence, 90 min; max activation, %; P35462; 0.58% of 410,000 active; in the data active = max activation above about 30%; also: 0% is about no effect
Target sequence (P35462 whole entry, looked up): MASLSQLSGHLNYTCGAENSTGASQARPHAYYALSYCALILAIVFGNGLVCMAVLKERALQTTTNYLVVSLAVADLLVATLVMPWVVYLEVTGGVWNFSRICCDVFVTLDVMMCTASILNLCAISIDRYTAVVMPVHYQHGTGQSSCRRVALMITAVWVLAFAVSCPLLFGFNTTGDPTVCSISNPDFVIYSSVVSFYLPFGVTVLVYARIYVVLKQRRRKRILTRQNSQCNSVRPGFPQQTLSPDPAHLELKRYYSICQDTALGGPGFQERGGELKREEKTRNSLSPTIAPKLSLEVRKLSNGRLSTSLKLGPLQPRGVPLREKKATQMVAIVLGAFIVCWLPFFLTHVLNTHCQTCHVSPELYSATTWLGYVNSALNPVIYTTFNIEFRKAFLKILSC
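Agonist-mode cell screen: cells plated at 1500/well and incubated overnight at 37 °C, then exposed to library compounds for 90 min at 37 °C. Detection reagent was added for 30–60 min at room temperature, and luminescence was read.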
D1 antagonist = blocks dopamine activation of the human D1 receptor. 3.2% of 360,000 active. HEK293 TREx D1 cells, calcium flux, dopamine EC80; hits give low values. P21728. activity change, negative = inhibition, % at 10 µM. AID 504652; in the data active = activity change below about -30%; also: % is scaled to controls: 0 for no effect and ±100 for the full control effect
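Kinetic fluorescence of a calcium dye serves as the read-out. D1-expressing Hek293 Trex cells, induced overnight at 30 C, are exposed to compound for 180 s before an EC80 dopamine addition, then read 180 s further.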
D3 antag = antagonists of human D3 dopamine receptor | max response, negative = inhibition, % | 2.5% of 360,000 active | D3R cells, DiscoveRx beta-arrestin luminescence, antagonist mode; hits give low values | AID 652054; in the data active = max response below about -50%; also: % is scaled to controls: 0 for no effect and ±100 for the full control effect
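Cells plated overnight at 1500 cells/well, then exposed to library compounds with dopamine controls for 90 minutes at 37 degrees C. DiscoveRx reagent added for 30–60 minutes at room temperature; luminescence read, quantitative HTS format.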
Active calls of the source: *; ? = inconclusive; . = no result given. This is a sample that favours compounds with a hit; in the whole collection about 6% have one here.

SMILES	D1 potentiator	D1 agonist	DRD3 agonist	D1 antagonist	D3 antag
Cc1ccc(-n2nc(C)c3c(C)cc(=O)n(CC(=O)Nc4ccc(Br)cc4F)c32)cc1	-4.1	0.9	-17.3	7.6	.
Cc1ccccc1OCC(O)CN1CCN(CC(O)COc2ccccc2C)C(C)C1 (stereo not given)	-11.7	7.0	-40.1	-40.3*	0.0
O=C(O)c1ccccc1Nc1cc(Cl)ccc1C(=O)O	.	.	-3.1	.	.
CCc1c(C(=O)NNC(=S)NC2CCCCC2)csc1C	0.1	1.5	-7.4	3.6	-3.6
O=C(CCCc1nc2ccccc2s1)N1CCN(c2ccccc2F)CC1	-2.1	-0.3	2.8	-13.4	4.0
COC(=O)c1nn(-c2ccc(OC)cc2)c(=O)cc1O	-2.6	2.6	-0.8	1.8	-0.8
Cc1ccccc1-c1noc(-c2ccccc2C(=O)NCc2ccco2)n1	-4.3	12.2	4.6	1.2	-6.4
CC(C)COc1ccc(C(=O)NCC2OCCc3ccccc32)cc1 (stereo not given)	-1.3	1.6	7.4	-31.0*	.
Cc1cc(C(F)(F)F)n2nc(C)c(-c3ccc(Cl)cc3)c2n1	-3.5	5.5	1.8	14.1	31.2
S=C(NCCN1CCOCC1)N/N=C/c1c2ccccc2cc2ccccc12	1.0	31.7*	0.2	-2.8	-12.7
O=S(=O)(c1ccc(SCc2ccccc2F)nc1)N1CCCC1	.	13.3	-6.2	-34.1*	-1.5
O=C(CN1CCCCCC1)Nc1cccc(Br)c1	-4.5	0.5	-7.4	14.1	0.0
O=C(CCCc1nc2ccccc2s1)N1CCN(c2ccccc2)CC1	-13.9	0.2	2.5	-42.7*	-1.1
COc1cccc(C2=CC(=O)C[C@H](c3ccc(Cl)cc3)C2)c1OC	-4.3	12.2	0.0	-16.2	-4.6
CCCCCCCn1c(=O)c(C(=O)OC)c(N)c2ccccc21	-8.6	42.4*	26.2	-15.9	13.7
CCN(Cc1ccccc1)C1CCN(Cc2ccccc2)CC1	-4.7	5.1	-17.7	7.0	2.1
Cc1ccccc1NC(=O)CCn1cnc2onc(-c3ccc(F)cc3)c2c1=O	-3.4	23.8	-15.2	-44.7*	.
Cc1ccc(-c2nc(CS(=O)CC(=O)NCCN3CCCCCC3)c(C)o2)cc1 (stereo not given)	-4.6	-1.1	1.7	5.0	-2.3
COc1ccccc1CCNC(=O)Cn1ccc2cc(S(=O)(=O)N3CCCC3)ccc21	-8.8	7.1	1.8	-30.8*	-10.3
Cc1ccc(NC(=O)CN2CCCCCC2)cc1Br	8.0	27.9	-21.6	-7.0	-85.1*
Cc1c(NC(=O)/C(C#N)=C/C2CC=CCC2)c(=O)n(-c2ccccc2)n1C (stereo not given)	2.6	1.2	3.5	2.7	?
COc1ccc(-c2nc3ccccc3n2Cc2ccc(Cl)cc2)cc1	-2.7	24.9	-17.4	-32.5*	.
Cc1ccc(CNC(=O)c2ccc(CSCc3c(F)cccc3Cl)o2)cc1	-0.7	10.6	5.1	-14.6	.
Nc1nonc1-n1nnc(C(=O)N/N=C/c2ccc3c(c2)OCO3)c1-c1ccccc1	-4.8	26.0	2.9	16.1	-1.5
CN(CCOC(=O)c1ccc2c(c1)OCCO2)Cc1ccccc1	3.7	4.6	-0.1	11.7	-78.9*
SMILES	D1 potentiator	D1 agonist	DRD3 agonist	D1 antagonist	D3 antag
Cc1cc(C)c2nc(N(CCCN(C)C)C(=O)c3ccc4c(c3)OCCO4)sc2c1	-7.5	26.4	-12.4	-3.6	-16.9
Cc1ccc(N(C)C(=O)c2cnc(N3CCOCC3)c3ccccc23)cc1C	-1.0	0.3	9.1	-36.7*	.
Cc1ccc(CNc2ccc(S(=O)(=O)N3CCOCC3)cc2[N+](=O)[O-])cc1	1.9	5.5	-3.9	-56.6*	-6.2
COc1cccc(CNC(=O)c2cccc(NC(=O)C3=C(C)OCCS3)c2)c1	-9.2	3.7	1.6	-40.1*	10.2
CCN1C=C(Cc2ccccc2C)C2=C(C1)C(c1ccccc1C)C(C#N)=C(N)O2 (stereo not given)	-6.9	2.3	-4.9	-4.6	4.4
O=C(Nc1cccc(F)c1)Nc1ccccn1	-5.0	0.3	-3.9	-37.3*	17.1
Cc1ccc2c(c1)N(C(=O)CCC(=O)N1CCCCC1)CCO2	3.5	-0.6	9.9	-25.2	-14.4
COc1ccc2c(c1)sc1ncc(C(=O)NCc3ccccc3F)c(=O)n12	1.4	0.7	9.7	-0.3	.
